For 24 compounds, Potency results are on record in PubChem BioAssay (Tox21).

“And” between values parts separate entries of the source, which are not always exact repeats. Equal entries are not always repeated. Records with an inconclusive call do not appear. Where a structure was tested more than once in an assay, its records may differ in their call. The source made the active and inactive calls. Calls follow the shape of the dose curve; as a rule, active = well fitted curve in the direction sought with a large enough effect in the repeat runs; inconclusive = weak or mixed curves; inactive = no such curve, though single readings can be large; an effect the other way counts as inactive or inconclusive.

Assay [1] is described as follows: A CellTox Green Cytotoxicity Assay to monitor cytotoxicity in HepG2 cells - 0 hour (AID 1224882). Also: nearly all actives have a fitted effect of over 35% in size. Also: potency is read from the fitted curve at half-maximal effect. In short, it runs like this: (§1)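 Continuous culture of HepG2 cells with a membrane-impermeant DNA dye; rising fluorescence marks dead cells. Compound exposure lasted up to 40 h at 37 C, with reads every 8 h from 0 h.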
Assay [2] is described as follows: A CellTox Green Cytotoxicity Assay to monitor cytotoxicity in HepG2 cells - 32 hour (AID 1224883). Also: nearly all actives have a fitted effect of over 50% in size. Also: potency is read from the fitted curve at half-maximal effect. The essentials:
as §1

Assay [3] is described as follows: A CellTox Green Cytotoxicity Assay to monitor cytotoxicity in HEK293 cells - 8 hour (AID 1224884). Also: nearly all actives have a fitted effect of over 35% in size. In short, it runs like this: (§2)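 Each value comes from one timepoint of a single continuous run in which HEK293 cells with CellTox Green were exposed to compound for up to 40 h at 37 C, dye fluorescence rising with cell death.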
A short description of assay [4]: qHTS RealTime-Glo MT Cell Viability Assay in HepG2 cells - 16 hour (AID 1224885). Also: nearly all actives have a fitted effect of over 50% in size. Also: potency is read from the fitted curve at half-maximal effect. In short, it runs like this:
(§3)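 Cells + NanoLuc/prosubstrate dispensed (600 cells/well) → 5 h at 37 C/5% CO2 → compounds in DMSO transferred → 40 h incubation at 37 C, luminescence read at 0, 8, 16, 24, 32, 40 h.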

A short description of assay [5]: qHTS RealTime-Glo MT Cell Viability Assay in HEK293 cells - 24 hour (AID 1224886). Also: nearly all actives have a fitted effect of over 50% in size. Also: potency is read from the fitted curve at half-maximal effect. The essentials:
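Tox21 10K qHTS, HEK293, 600 cells/well, RealTime-Glo reagent co-dispensed with cells; 5 h preincubation, compound by pintool, 37 C, luminescence at 0–40 h.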
In general terms: In qHTS, concentration-response curves come from the screen itself.

Assay [6] is described as follows: A CellTox Green Cytotoxicity Assay to monitor cytotoxicity in HEK293 cells - 16 hour (AID 1224888). Also: nearly all actives have a fitted effect of over 35% in size. Also: potency is read from the fitted curve at half-maximal effect. In short, it runs like this:
as §2

The nature of assay [7]: qHTS RealTime-Glo MT Cell Viability Assay in HepG2 cells - 0 hour (AID 1224889). Also: nearly all actives have a fitted effect of over 50% in size. Also: potency is read from the fitted curve at half-maximal effect. In short, it runs like this:
as §3

A short description of assay [8]: A CellTox Green Cytotoxicity Assay to monitor cytotoxicity in HepG2 cells - 8 hour (AID 1224890). Also: nearly all actives have a fitted effect of over 45% in size. Also: potency is read from the fitted curve at half-maximal effect. In short, it runs like this:
as §1

Assay [9] in a line: qHTS assay to identify small molecule antagonists of the estrogen receptor alpha (ER-alpha) signaling pathway using the BG1 cell line in the presence of 0.1 nM 17-beta-estradiol - cell viability counter screen (AID 1259241). Also: nearly all actives have a fitted effect of over 40% in size. In short, it runs like this:
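Estradiol-stimulated (0.1 nM) VM7Luc4E2 cells exposed to compounds 22 hr; viability measured by fluorescence of cleaved CellTiter-Fluor substrate after 30 min.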

Assay [10] is described as follows: qHTS RealTime-Glo MT Cell Viability Assay in HEK293 cells - 8 hour (AID 1224887). Also: nearly all actives have a fitted effect of over 50% in size. Also: potency is read from the fitted curve at half-maximal effect. In short, it runs like this:
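qHTS format; HEK293 cells with NanoLuc/prosubstrate reagent, 37 C/5% CO2 for 5 h pre-dosing; compounds 23 nL in DMSO; luminescence at each time point reflects viable cells.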
% is scaled to controls: 0 for no effect and ±100 for the full control effect.

`O=C(O)CCCC(=O)O`: the Potency entry in [1], in [2], in [3], in assay [4], in [5] and in assay [6] was “inactive” each time. The Potency result in assay [7], in assay [8] and in assay [9] was “inactive” throughout.

As to `C=C[C@@]1(C)CC(=O)[C@]2(O)[C@@]3(C)[C@@H](O)CCC(C)(C)[C@@H]3[C@H](O)[C@H](OC(C)=O)[C@@]2(C)O1`, the Potency result in assay [1], in assay [2], in assay [3], in assay [4], in [5] and in assay [6] was “inactive” in each case. Moreover, the Potency result in assay [7], in [8] and in [9] was “inactive” each time.

Turning to `C=CCNCC=C`, the Potency entry in assay [1], in assay [2], in assay [3], in assay [4], in assay [5] and in [6] was “inactive” each time. Moreover, the Potency entry in assay [7], in [8] and in [9] was “inactive” in each case.

In the case of `OCCNCCO`, the Potency entry in assay [1], in [2], in [3], in assay [4], in assay [5] and in [6] was “inactive” in each case. Further, the Potency entry in assay [7], in assay [8] and in assay [9] was “inactive” in each case.

As to `c1ccc2cc3ccccc3cc2c1`, the Potency entry in assay [1], in assay [2], in assay [3], in [4], in assay [5] and in assay [6] was “inactive” throughout. Also, the Potency result in assay [7], in [8] and in [9] was “inactive” each time.

As for `Oc1c(Cl)ccc(Cl)c1Cl`, the Potency entry in [1], in assay [2], in [3], in [4], in [5] and in assay [6] was “inactive” in each case. Besides, the Potency entry in [7], in [8] and in assay [9] was “inactive” throughout.

Consider `COc1ccc2nc(N)sc2c1`, for which the Potency result in assay [1], in [2], in assay [4], in assay [10], in assay [6] and in [7] was “inactive” throughout. Further, the Potency result in assay [8] and in [9] was “inactive” throughout. The Potency entry in [5] is “inactive and 3.09 µM (active)”.

With `CC(=O)Nc1ccc2c(c1)Cc1cc(NC(C)=O)ccc1-2`, the Potency entry in assay [1], in assay [2], in assay [3], in assay [4], in [5] and in assay [10] was “inactive” each time. The Potency result in [6], in assay [8] and in assay [9] was “inactive” in each case.

For `Cc1ccc(/C(=C\CN2CCCC2)c2ccccn2)cc1`, the Potency result in assay [1], in assay [2], in [3], in [4], in assay [5] and in assay [10] was “inactive” in each case. The Potency result in assay [6], in [8] and in [9] was “inactive” in each case.

For `O=C1OC2(c3ccccc31)c1cc(I)c(O)c(I)c1Oc1c2cc(I)c(O)c1I`, the Potency is 11.8 µM (active) [middle of 4 runs] in assay [1]; 13.3 µM (active) [middle of 4 runs] in assay [2]; 39 µM (active) and 27.9 µM (active) in assay [4]; 49.1 µM (active) and inactive in assay [5]; 49.1 µM (active) and inactive in assay [10]; 13.3 µM (active) [middle of 4 runs] in assay [6]. Further, the Potency in assay [7] is 12.3 µM (active) [middle of 4 runs]; in assay [8], 11.8 µM (active) [middle of 4 runs].

On to `CC1=CC(C)(C)Nc2ccccc21`, for which the Potency result in assay [1], in assay [2], in [4], in [5], in assay [10] and in assay [6] was “inactive” throughout. Moreover, the Potency result in assay [7], in assay [8] and in assay [9] was “inactive” throughout.

As for `C1CN(SSN2CCOCC2)CCO1`, the Potency result in assay [1], in assay [2], in assay [4], in assay [5], in assay [10] and in assay [6] was “inactive” each time. The Potency entry in assay [7], in assay [8] and in [9] was “inactive” throughout.

For `Nc1cc(Cl)c(N)c(Cl)c1`, the Potency result in assay [1], in [2], in [4], in assay [5], in assay [6] and in assay [7] was “inactive” throughout. The Potency result in [8] and in [9] was “inactive” in each case.

Turning to `COC(=O)c1ccc(C)cc1`, the Potency result in assay [1], in [2], in assay [4], in assay [5], in assay [6] and in [7] was “inactive” each time. Further, the Potency entry in assay [8] and in assay [9] was “inactive” each time.

As to `Clc1ccc(Sc2cc(Cl)c(Cl)cc2Cl)cc1`, the Potency entry in [1], in assay [2], in assay [4], in assay [5], in assay [10] and in assay [6] was “inactive” in each case. The Potency result in assay [7], in assay [8] and in assay [9] was “inactive” each time.

Regarding `CN(C)/N=N/c1nc[nH]c1C(N)=O`, the Potency entry in assay [1], in assay [2], in assay [4], in assay [5], in assay [10] and in assay [6] was “inactive” each time. Besides, the Potency result in assay [7], in assay [8] and in assay [9] was “inactive” throughout.

For the compound `C[C@]12C=CC(=O)C=C1CC[C@H]1[C@@H]3C[C@@H](O)[C@](O)(C(=O)CO)[C@@]3(C)C[C@H](O)[C@@]12F`, the Potency entry in assay [1], in [2], in assay [4], in [5], in assay [6] and in [8] was “inactive” each time. In addition, the Potency result in assay [9] is “inactive”. In addition, the Potency in assay [7] was 21.9 µM (active).

In the case of `IC(I)I`, the Potency entry in assay [1], in assay [2], in assay [4], in assay [5], in assay [6] and in assay [7] was “inactive” each time. Also, the Potency entry in [8] and in [9] was “inactive” in each case.

Take `COc1ccc(C(=O)c2ccccc2O)c(O)c1`: the Potency result in assay [1], in assay [2], in assay [4], in assay [5], in assay [6] and in [8] was “inactive” in each case. In addition, in assay [9], the Potency result is “inactive”.

Consider `O=S1(=O)CCCO1`, for which the Potency entry in assay [1], in [2], in assay [4], in assay [5], in assay [10] and in assay [6] was “inactive” each time. Further, the Potency result in [7], in [8] and in assay [9] was “inactive” in each case.

`CCCCCCCC/C=C\CCCCCCCC(=O)O`: the Potency result in assay [1], in assay [2], in assay [4], in assay [5], in [10] and in assay [6] was “inactive” each time. In addition, the Potency entry in assay [7], in assay [8] and in assay [9] was “inactive” throughout.

As for `CCCCCCCCCCC(CO)CCCCCCCC` (configuration not stated), the Potency result in assay [1], in [2], in [4], in assay [5], in assay [6] and in assay [7] was “inactive” each time. For the same compound, the Potency entry in [8] and in assay [9] was “inactive” each time.

With `c1ccc2ncccc2c1`, the Potency entry in assay [1], in assay [2], in [4], in [5], in assay [10] and in assay [6] was “inactive” each time. The Potency entry in [7], in [8] and in [9] was “inactive” in each case.

`CCC(=O)O[C@H]1[C@H](O[C@@H]2[C@@H](C)[C@H](O[C@H]3C[C@@](C)(OC)[C@@H](O)[C@H](C)O3)[C@@H](C)C(=O)O[C@H](CC)[C@@](C)(O)[C@H](O)[C@@H](C)C(=O)[C@H](C)C[C@@]2(C)O)O[C@H](C)C[C@@H]1N(C)C`: the Potency result in [1], in [2], in [4], in assay [5], in assay [6] and in assay [7] was “inactive” throughout. Further, the Potency result in assay [8] and in assay [9] was “inactive” each time.
